# Measurements from the supplement of paper PMC7411640.
# Structures can show the parent of a compound that is named as a salt.
# System: MDA-MB-468
# Test: phospho-S6 immunofluorescence (DAPI-normalised), per-plate z-score; higher = higher phospho-S6 signal (less pathway suppression)
# Conditions: 24 h
# Procedure: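 GPCR-targeted compound library (MedChemExpress HY-L006) tested on MDA-MB-468 PTEN-null TNBC cells in 384-well plates at 0.1, 1 or 10 uM, combined with vehicle, GDC0941 450 nM or lapatinib 1 uM, for 24 h. Phospho-S6 (S240/244) immunofluorescence normalised to DAPI and expressed as a per-plate z-score; values are the mean of biological triplicates.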
Compound,phospho-S6 immunofluorescence (z-score) (co-treatment: GDC0941 450 nM),phospho-S6 immunofluorescence (z-score) (co-treatment: lapatinib 1 uM),phospho-S6 immunofluorescence (z-score) (co-treatment: vehicle)
O=C1CCC[C@@H]2[C@H]3CCCN4CCC[C@@H](CN12)[C@@H]34 [Matrine] (compound 10 µM),-0.52,-0.53,-0.24
CC(C)(C)NCC(O)c1cc(Cl)c(N)c(Cl)c1 (centres undefined) [Clenbuterol (hydrochloride)] (compound 10 µM),1.42,1.64,0.37
COc1ccc2c(c1OC)CN1CCc3cc4c(cc3C1C2)OCO4 (centres undefined) [Tetrahydroberberine] (compound 10 µM),-0.04,-1.09,-0.52
CCC1(c2cccc(O)c2)CCCCN(C)C1 (centres undefined) [Meptazinol (hydrochloride)] (compound 10 µM),0.48,0.25,0.11
CN1C(=O)COc2c(C(=O)NC3CN4CCC3CC4)cc(Cl)cc21 (centres undefined) [Azasetron (hydrochloride)] (compound 10 µM),0.53,0.2,1.23
CCN(CC)C(=O)c1ccc(C2=CC3(CCNCC3)Oc3cccc(O)c32)cc1 (compound 10 µM),0.32,-0.78,0.88
CCN(CCCCO)C(C)Cc1ccc(O)cc1 (centres undefined) [O-desmethyl Mebeverine alcohol (hydrochloride)] (compound 10 µM),-0.73,-0.03,-0.64
CC(C)C[C@H](NC(=O)[C@H](Cc1ccccc1)NC(=O)CNC(=O)[C@@H](C)NC(=O)[C@@H](N)Cc1ccc(O)cc1)C(=O)O [[D-Ala2]leucine-enkephalin] (compound 10 µM),-0.29,0.01,1.34
Cc1ccc2c(c1)C1(CCN(CCc3nc(-c4ccccc4)oc3C)CC1)OC(=O)N2 (compound 10 µM),0.56,0.85,0.89
C[C@@H]1CN(Cc2ccc(F)cc2)CCN1C(=O)COc1ccc(Cl)cc1NC(N)=O (compound 10 µM),-3.5,-6.96,-8.26
C[N+]1(C)[C@@H]2C[C@@H](OC(=O)[C@H](CO)c3ccccc3)C[C@H]1[C@@H]1O[C@@H]12 [Methscopolamine (bromide)] (compound 10 µM),0.05,0.43,0.6
COC(=O)C1=CCCN(C)C1 [Arecoline (hydrobromide)] (compound 10 µM),0.22,0.44,0.56
Cc1cccc(C)c1NC1=NCCCS1 [Xylazine (hydrochloride)] (compound 10 µM),0.73,0.79,0.89
